Assay results reported in PubChem BioAssay (NCATS).
Inconclusive results are not listed. A number with no mark means an inactive call. Activity calls are given as the source filed them. The call rests on the fitted dose curve; in most records, active means well fitted inhibition curve with a large enough effect; inconclusive means small, poorly fitted or top-dose-only effect; inactive means no such curve, though single readings can be large or run the other way.

Test system: Zika virus NS2B-NS3 protease (linked construct)
Experiment: Primary screen NINDS Rhodamine qHTS for Zika virus inhibitors (AID 1347160); further: nearly all actives have a fitted effect of over 55% in size
Settings: purified NS2B-NS3 protease, Rhodamine110 substrate fluorescence; series mostly up to 57.1 µM; activity change, negative = inhibition: at the top concentration
How it was run: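 Enzyme (25 nM, linked NS2B-NS3) was preincubated 15 min with compound in 10 mM Tris-HCl pH 8.0, 0.01% Tween 20. Rhodamine110 substrate (1.5 microM) was then added and fluorescence read at start and after 15 min.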
On the % scale 0 is the no-effect control and ±100 the full control effect; potency means the concentration at half of the fitted maximal effect.

SMILES | activity change, negative = inhibition | outcome | Potency
C[C@H]1[C@H](C)CC[C@]2(C(=O)O[C@@H]3O[C@H](CO)[C@@H](O)[C@H](O)[C@H]3O)CC[C@]3(C(=O)O)C(=CCC4[C@@]5(C)CC[C@H](O[C@@H]6O[C@H](CO)[C@@H](O)[C@H](O)[C@H]6O)C(C)(C)C5CC[C@]43C)[C@H]12 (stereo partly drawn) | -20% [at 15.1 µM] | – | –
C=C(C)[C@H]1C[C@@H](O)C(=C)CC[C@@H](O)C(=C)[C@@H](O)C1 | – | inactive | –
O=C(O)CCc1cccc(O[C@@H]2O[C@H](CO)[C@@H](O)[C@H](O)[C@H]2O)c1O | – | inactive [at 33.1 µM] | –
CO[C@H]1C=C2C(CC[C@H](O[C@@H]3O[C@H](CO)[C@@H](O)[C@@H](O)[C@H]3O)C2(C)C)[C@]2(C)CC[C@]3(C)C([C@H](C)C(O)C(C=C(C)C)O[C@@H]4O[C@H](CO)[C@@H](O)[C@@H](O)[C@H]4O)CC[C@@]3(C)C12 (stereo partly drawn) | 21.6% [at 15.1 µM] | – | –
O=C(O)C[C@H]1CCC(=O)[C@@H]1C/C=C\CCOC1OC(CO)C(O)C(O)C1O (stereo partly drawn) | -2.13% [at 33.1 µM] | – | –
CC(=O)NCCCCn1c2c(c3ccccc31)C(=O)NCC2 | 14% | – | –
CC(C)c1ccc(CC(=O)N2CCC[C@@H](c3cccc(OC(C)(C)C(=O)O)c3)C2)cc1 | -24.2% | – | –
C=C1CC23CC1(O)CCC2C1=CC2OC(=O)C(C)(C2O)C1C3C(=O)O (stereo not drawn) | 11.2% [at 33.1 µM] | – | –
COc1cc(/C=C/C(=O)O[C@H]2[C@H](O)[C@@H](CO)O[C@@]2(CO)O[C@H]2O[C@H](COC(=O)c3ccc(O)cc3)[C@@H](O)[C@H](O)[C@H]2O)cc(OC)c1OC | 14.2% [at 15.1 µM] | – | –
CC(NC(=O)CC(=O)O)c1nc2ccccc2c(=O)[nH]1 (stereo not drawn) | – | – | 25.1 µM (active)
OC[C@H]1O[C@@H](OCCc2ccc(O)cc2)[C@H](O)[C@@H](O)[C@@H]1O | -2.51% | – | –
CC(=O)OC[C@]1(O)[C@H]2[C@H](OC(=O)CC(C)C)OC=C(CO[C@@H]3O[C@H](CO)[C@@H](O)[C@H](O)[C@H]3O)[C@H]2C[C@@H]1O | -18.6% [at 33.1 µM] | – | –
CC(C)CC(=O)OC[C@H]1O[C@@](COC(=O)CC(C)C)(O[C@H]2O[C@H](CO)[C@@H](O)[C@H](O)[C@H]2O)[C@@H](OC(=O)CC(C)C)[C@@H]1OC(=O)CC(C)C | – | inactive [at 15.1 µM] | –
CCOc1nc2cccc(C(=O)O)c2n1Cc1ccc(-c2ccccc2-c2noc(=O)[nH]2)cc1 | – | inactive | –
CC(C)C1=CC2=CCC3[C@](C)(CCC[C@@]3(C)C(=O)O)C2CC1O (stereo partly drawn) | – | inactive [at 33.1 µM] | –
CC(C)(O)CNc1nc(Nc2ccnc(C(F)(F)F)c2)nc(-c2cccc(C(F)(F)F)n2)n1 | 22% [at 33.1 µM] | – | –
C/C=C(\C)C(=O)O[C@H]1[C@@H](O[C@]2(COC(=O)CC(C)C)O[C@H](COC(=O)C(C)C)[C@@H](OC(C)=O)[C@@H]2O)O[C@H](COC(C)=O)[C@@H](O)[C@@H]1O | -18.2% [at 15.1 µM] | – | –
COc1cc(/C=C/CO)ccc1O[C@@H]1O[C@H](CO)[C@@H](O)[C@H](O)[C@H]1O | 3.19% [at 33.1 µM] | – | –
COc1cc(C(O)C(CO)Oc2ccc(CCCO[C@@H]3O[C@@H](C)[C@H](O)[C@@H](O)[C@H]3O)cc2OC)ccc1O (stereo partly drawn) | -23.8% [at 33.1 µM] | – | –
O=C(c1ccc(F)cc1)C1CCN(CCn2c(=O)nc3n(c2=O)CCCC3)CC1 | – | inactive | –
CC(=O)O[C@H]1C[C@@H]2[C@]3(CC[C@]4(C)[C@@H](C5(C)CCC(C(C)(C)O)O5)[C@@H](O)C[C@@]24C)C[C@@]32CC[C@H](O[C@@H]3OC[C@@H](O)[C@H](O)[C@H]3O)C(C)(C)[C@H]12 (stereo partly drawn) | -12.1% [at 15.1 µM] | – | –
COc1c2c(c(C)c3c1C(=O)OC3)O[C@@]1(C)C[C@@H](O)[C@]34O[C@](OC)(CC[C@]3(C)[C@H]1C2)OC4(C)C | 6.02% [at 33.1 µM] | – | –
CC(C)=CC/C=C(/C)[C@H]1CC[C@]2(C)[C@@H]1[C@H](O)CC1[C@@]3(C)CC[C@H](O)C(C)(C)[C@@H]3[C@@H](O[C@@H]3O[C@H](CO)[C@@H](O)[C@H](O)[C@H]3O[C@@H]3O[C@@H](C)[C@H](O)[C@@H](O)[C@H]3O)C[C@]12C (stereo partly drawn) | -7.19% [at 15.1 µM] | – | –
CC1(C)OC(=O)C(OCC2CC2)=C1c1ccc(S(C)(=O)=O)cc1 | – | inactive | –
CC[C@H](/C=C/[C@@H](C)[C@H]1CC[C@H]2[C@@H]3CC=C4C[C@@H](O)CC[C@]4(C)[C@H]3CC[C@]12C)C(C)C | 7.22% [at 4.91 µM] | – | –
CC1CC(O)C2(C)C(C(=O)O)=CCCC2C1(C)CCc1ccoc1 (stereo not drawn) | -17.6% [at 33.1 µM] | – | –
C=C(C(=O)OC)C1CCC2(C)C(O[C@@H]3O[C@H](CO)[C@@H](O)[C@H](O)[C@H]3O)CC(=O)C(C)C2C1O (stereo partly drawn) | -27.1% [at 33.1 µM] | – | –
CC1(C)C(=O)N2c3ccccc3[C@]3(CC(n4cnc5ccccc5c4=O)C(=O)O3)[C@H]2N1O (stereo partly drawn) | 23.6% [at 33.1 µM] | – | –
